Compounds without any hit were thinned out: in the full panel of roughly 83,000, 20% have a hit.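 Percent growth is the endpoint: 0 to 100 indicates growth inhibition (40 means 60% inhibition), 0 means no net growth, and negative values indicate cell death.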 Active and inactive are the calls of the source. The calls were made as follows: active = growth percent below 10; inactive = the rest.
Key:
Assay in all cases: NCI-60 one-dose screen, 48 h (100 = growth as untreated, 0 = no growth, -100 = all killed)
Settings in all cases: 10 µM unless noted
NCI-H23 lung = tested on: NCI-H23 lung
NCI-H226 lung = tested on: NCI-H226 lung
NCI-H322M lung = tested on: NCI-H322M lung
HOP-62 NSCLC = tested on: HOP-62 NSCLC
NCI-H460 lung = tested on: NCI-H460 lung
HOP-92 NSCLC = tested on: HOP-92 NSCLC
NCI-H522 lung = tested on: NCI-H522 lung
A549/ATCC NSCLC = tested on: A549/ATCC NSCLC
786-0 renal = tested on: 786-0 renal
COLO 205 colon = tested on: COLO 205 colon

Measured: growth

C#CC[C@@H]1C[C@]2(C)[C@H]3CC=C4[C@H]5[C@@H](C)[C@H](C)CC[C@]5(C(=O)NCCCCCCCCN)CC[C@@]4(C)[C@]3(C)CC[C@H]2C(C)(C)[C@H]1OC(C)=O
inactive: NCI-H23 lung 79.3% | NCI-H226 lung 94.6% | NCI-H322M lung 80.4% | HOP-62 NSCLC 104% | HOP-92 NSCLC 53.1% | A549/ATCC NSCLC 46.5% | 786-0 renal 80.6%
active: NCI-H460 lung -63.8% | NCI-H522 lung -1.25% | COLO 205 colon -23.4%

CN1CCN(Cc2ccc(NC(=O)c3ccc(C#N)c(C#Cc4cnc(N)c5ncccc45)c3)cc2C(F)(F)F)CC1
inactive: NCI-H23 lung 96.8% | NCI-H226 lung 59.4% | NCI-H322M lung 96.7% | HOP-62 NSCLC 87.2% | NCI-H460 lung 21.7% | HOP-92 NSCLC 81.9% | NCI-H522 lung 98.4% | A549/ATCC NSCLC 90.6% | COLO 205 colon 77.7%
active: 786-0 renal -80.3%

Cc1ccc(C2CC(c3cccs3)=NN2c2ccc(S(N)(=O)=O)cc2)s1 (stereo not given)
inactive: NCI-H23 lung 107% | NCI-H226 lung 89.8% | NCI-H322M lung 98% | HOP-62 NSCLC 95.6% | NCI-H460 lung 88.8% | HOP-92 NSCLC 75.2% | NCI-H522 lung 63.2% | A549/ATCC NSCLC 71.2% | 786-0 renal 98.5%
active: COLO 205 colon -75.1%

COc1ccc(/C=c2\c(=O)n(-c3ccccc3)c3nn4c(n23)=NNC42CCCCC2)cc1
inactive: NCI-H23 lung 92.7% | NCI-H226 lung 75.8% | NCI-H322M lung 96.3% | HOP-62 NSCLC 87.7% | NCI-H460 lung 101% | HOP-92 NSCLC 94.1% | NCI-H522 lung 90.3% | A549/ATCC NSCLC 104% | 786-0 renal 106% | COLO 205 colon 105%

CC1=NN(c2cccc(S(N)(=O)=O)c2)C(=O)C1
inactive: NCI-H23 lung 87.8% | NCI-H226 lung 90.3% | NCI-H322M lung 96.9% | HOP-62 NSCLC 97.7% | NCI-H460 lung 103% | NCI-H522 lung 113% | A549/ATCC NSCLC 87.4% | 786-0 renal 100% | COLO 205 colon 108%
active: HOP-92 NSCLC -30.8%

Cc1cccc(C(=O)O)n1
active: HOP-92 NSCLC 6.89%
inactive: NCI-H23 lung 123% | NCI-H226 lung 93.9% | NCI-H322M lung 108% | HOP-62 NSCLC 106% | NCI-H460 lung 105% | NCI-H522 lung 90.8% | A549/ATCC NSCLC 102% | 786-0 renal 112% | COLO 205 colon 114%

CCOc1cccc(/C=N/NC(=O)Cc2ccc(Nc3ccnc(C(F)(F)F)c3)cc2)c1O
inactive: NCI-H23 lung 39% | NCI-H322M lung 36.8% | HOP-92 NSCLC 46.7% | NCI-H522 lung 13.4% | A549/ATCC NSCLC 47.3% | 786-0 renal 29%
active: NCI-H226 lung -1.59% | HOP-62 NSCLC 7.88% | NCI-H460 lung 0.302% | COLO 205 colon 4.75%

C=CC[C@]1(O)CC[C@H]2[C@@H]3CCc4cc(O)ccc4[C@H]3CC[C@@]21C
inactive: NCI-H23 lung 112% | NCI-H226 lung 98.9% | NCI-H322M lung 97% | HOP-62 NSCLC 104% | NCI-H460 lung 97.8% | HOP-92 NSCLC 115% | NCI-H522 lung 63.9% | A549/ATCC NSCLC 91.3% | 786-0 renal 95.8% | COLO 205 colon 104%

CCCCCCCCCCCCCCCc1cc(O)ccc1[N+](=O)[O-]
inactive: NCI-H23 lung 79.6% | NCI-H226 lung 96.9% | NCI-H322M lung 100% | HOP-62 NSCLC 96% | NCI-H460 lung 102% | HOP-92 NSCLC 59.9% | NCI-H522 lung 28% | A549/ATCC NSCLC 96.8% | 786-0 renal 97.9% | COLO 205 colon 96%

Brc1ccccc1Cn1c(-c2cncs2)nc2ccccc21
active: HOP-92 NSCLC 0.748%
inactive: NCI-H23 lung 85.4% | NCI-H226 lung 70.5% | NCI-H322M lung 86.6% | HOP-62 NSCLC 76% | NCI-H460 lung 80.8% | NCI-H522 lung 66.8% | A549/ATCC NSCLC 82.7% | 786-0 renal 90.6% | COLO 205 colon 84.9%

O=C1C2=C(C(=O)c3c(O)ccc(O)c31)N(c1ccc(N3CCOCC3)nc1)Cc1ccccc1O2
active: NCI-H23 lung -33.8% | NCI-H226 lung 0% | NCI-H322M lung -14.6% | HOP-62 NSCLC -13% | NCI-H460 lung -32.6% | HOP-92 NSCLC -66.1% | NCI-H522 lung -47.3% | A549/ATCC NSCLC -23.2% | 786-0 renal -83.7% | COLO 205 colon -67.5%

O=C(Nc1ccc2ncnc(Nc3ccc(F)c(Cl)c3)c2c1)c1cccs1
inactive: NCI-H23 lung 81.6% | NCI-H226 lung 58.1% | NCI-H322M lung 19.3% | HOP-62 NSCLC 72.7% | NCI-H460 lung 39.6% | HOP-92 NSCLC 38% | NCI-H522 lung 31.4% | A549/ATCC NSCLC 43.3% | 786-0 renal 14.8% | COLO 205 colon 106%

COc1ccc(-c2nc(-c3ccccc3OCc3ccccc3OC)nc(C)c2C(C)=O)cc1
inactive: NCI-H23 lung 74.8% | NCI-H226 lung 81.5% | NCI-H322M lung 94.7% | HOP-62 NSCLC 91.5% | NCI-H460 lung 80.6% | HOP-92 NSCLC 71.2% | NCI-H522 lung 78.3% | A549/ATCC NSCLC 79.7% | 786-0 renal 91.3% | COLO 205 colon 86.7%

CC(C)(C)NC(=O)C(OC(=O)C1CCc2cc(F)ccc2O1)c1ccccc1Cl (stereo not given)
inactive: NCI-H23 lung 93.5% | NCI-H226 lung 95.6% | NCI-H322M lung 95.6% | HOP-62 NSCLC 94.4% | NCI-H460 lung 104% | HOP-92 NSCLC 89% | NCI-H522 lung 82.4% | A549/ATCC NSCLC 98.6% | 786-0 renal 100% | COLO 205 colon 130%

CCCCCCCCCCCCCCCCOc1ccc(S(=O)(=O)N(C)C)cc1[N+](=O)[O-]
inactive: NCI-H23 lung 97.4% | NCI-H226 lung 104% | NCI-H322M lung 103% | HOP-62 NSCLC 49.2% | NCI-H460 lung 118% | HOP-92 NSCLC 46.2% | NCI-H522 lung 94.5% | A549/ATCC NSCLC 98.7% | 786-0 renal 67.3% | COLO 205 colon 114%

CNCCCNc1ccnc2cc(Cl)ccc12
active: NCI-H23 lung -50.4% | NCI-H226 lung -17.6% | NCI-H322M lung -40.7% | HOP-62 NSCLC -27.1% | NCI-H460 lung -28.2% | HOP-92 NSCLC -17.9% | NCI-H522 lung -62.3% | A549/ATCC NSCLC 1.29% | 786-0 renal 3.83% | COLO 205 colon -88.9%

C=C(C)c1ccc(/C=N/NC(N)=S)cc1
inactive: NCI-H23 lung 103% | NCI-H226 lung 86.3% | NCI-H322M lung 111% | HOP-62 NSCLC 77.4% | NCI-H460 lung 99.9% | HOP-92 NSCLC 131% | NCI-H522 lung 103% | A549/ATCC NSCLC 118% | 786-0 renal 11.4% | COLO 205 colon 120%

COc1ccc(/C=c2\c(=O)n(-c3ccccc3)c3nn4c(=O)c(=O)[nH]nc4n23)cc1
inactive: NCI-H23 lung 99.9% | NCI-H226 lung 92.8% | NCI-H322M lung 113% | HOP-62 NSCLC 102% | NCI-H460 lung 106% | HOP-92 NSCLC 100% | NCI-H522 lung 100% | A549/ATCC NSCLC 110% | 786-0 renal 108% | COLO 205 colon 119%

COc1ccc2cc(-c3nc(C)c(C(C)=O)c(-c4ccc(C)cc4)n3)ccc2c1
inactive: NCI-H23 lung 89.2% | NCI-H226 lung 80.1% | NCI-H322M lung 87.5% | HOP-62 NSCLC 105% | NCI-H460 lung 92.6% | HOP-92 NSCLC 86.2% | NCI-H522 lung 81.3% | A549/ATCC NSCLC 92.4% | 786-0 renal 87.9% | COLO 205 colon 102%

COc1ccc([C@@H]2[C@@H](Cl)C(=O)N2c2cc(OC)c(OC)c(OC)c2)cc1C
inactive: NCI-H23 lung 25.3% | NCI-H226 lung 53.9% | NCI-H322M lung 35.3% | HOP-62 NSCLC 23.3% | HOP-92 NSCLC 76% | NCI-H522 lung 10.2% | A549/ATCC NSCLC 23.6%
active: NCI-H460 lung 9.34% | 786-0 renal 7.98% | COLO 205 colon -57%

CCSc1ccc([C@@H]2[C@@H](N)C(=O)N2c2cc(OC)c(OC)c(OC)c2)cc1
active: COLO 205 colon -5.46%
inactive: NCI-H23 lung 35.9% | NCI-H226 lung 59.4% | NCI-H322M lung 45.7% | HOP-62 NSCLC 41.8% | NCI-H460 lung 12.2% | HOP-92 NSCLC 113% | NCI-H522 lung 18.7% | A549/ATCC NSCLC 30.5% | 786-0 renal 31.7%

CCOP(=O)(O)OP(=O)(O)OCC
inactive: NCI-H23 lung 104% | NCI-H226 lung 103% | NCI-H322M lung 98.1% | HOP-62 NSCLC 103% | NCI-H460 lung 103% | HOP-92 NSCLC 98.6% | NCI-H522 lung 82.5% | A549/ATCC NSCLC 106% | 786-0 renal 99.4% | COLO 205 colon 103%

COc1cc2c(cc1OC)C(=O)OC2
inactive: NCI-H23 lung 118% | NCI-H226 lung 93.4% | NCI-H322M lung 116% | HOP-62 NSCLC 113% | NCI-H460 lung 110% | HOP-92 NSCLC 75.5% | NCI-H522 lung 111% | A549/ATCC NSCLC 104% | 786-0 renal 114% | COLO 205 colon 134%

C=C(C)[C@@H]1CC[C@]2(C)[C@H](CC=C3[C@@H]4C[C@](C)(C(=O)N5CCN(C)CC5)CC[C@]4(C)CC[C@]32C)[C@@]1(C)CCC#N
inactive: NCI-H23 lung 72.5% | NCI-H226 lung 69.6% | NCI-H322M lung 85.1% | HOP-62 NSCLC 63.1% | NCI-H460 lung 28% | HOP-92 NSCLC 32.7% | NCI-H522 lung 79.8% | A549/ATCC NSCLC 55.3% | 786-0 renal 71.5% | COLO 205 colon 45.2%

O=C(NCCNC(=O)c1cc(S(=O)(=O)NCCc2ccccc2)c(O)c(O)c1O)c1cc(S(=O)(=O)NCCc2ccccc2)c(O)c(O)c1O
inactive: NCI-H23 lung 38.9% | NCI-H226 lung 49.5% | NCI-H322M lung 39.5% | HOP-62 NSCLC 34.6% | NCI-H460 lung 32.1% | HOP-92 NSCLC 73.9% | NCI-H522 lung 41.6% | A549/ATCC NSCLC 45.8% | 786-0 renal 53.4% | COLO 205 colon 104%

Brc1cccc(-n2ncc3c(Nc4ccc(-c5nnc(-c6ccccc6)o5)cc4)ncnc32)c1
inactive: NCI-H23 lung 94.5% | NCI-H226 lung 90.2% | NCI-H322M lung 104% | HOP-62 NSCLC 89.6% | NCI-H460 lung 109% | HOP-92 NSCLC 104% | NCI-H522 lung 98.3% | A549/ATCC NSCLC 109% | 786-0 renal 104% | COLO 205 colon 107%

C/C(=N\OC(=O)Nc1cccc(Cl)c1)c1ccccc1
inactive: NCI-H23 lung 106% | NCI-H226 lung 92.1% | NCI-H322M lung 97.6% | HOP-62 NSCLC 95.8% | NCI-H460 lung 105% | HOP-92 NSCLC 132% | NCI-H522 lung 91.9% | A549/ATCC NSCLC 89.2% | 786-0 renal 99.4% | COLO 205 colon 117%

Source: PubChem BioAssay (NCI)
